# A selection: hits, their analogues and other compounds. The true share with any hit is near 4%.
# KKLEB tox = reduces viability of KKLEB cystic fibrosis airway cells; KKLEB CF airway cells viability, ATPlite luminescence, overnight; stronger effect = lower value; cells stimulated with P. aeruginosa culture filtrate; AID 602141; activity change (cytotoxicity), % at 5 µM; hit rate 0.36% among 360,000;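 active = corrected activity change at or below -50% at 5 µM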
# CF NFkB inh = inhibitors of cystic fibrosis induced NF-kB | KKLEB NF-kB-GFP reporter, PAF-induced, GFP fluorescence overnight | inhibition, % at 5 µM | hit rate 0.86% among 360,000;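 active = at least 50% inhibition at 5 µM, scaled per plate between neutral and stimulator controls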;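 also: PAF is a Pseudomonas aeruginosa culture filtrate used as stimulus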
# TROY signal inh = TROY signaling inhibition; hit rate 0.98% among 360,000; inhibition, % at 10 µM; AID 1347056; Q293 LMP1-TROYcd NF-kB luciferase reporter, 4 h;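 active = compounds whose plate-normalised and pattern-corrected inhibition of the luciferase reporter signal at the single screening dose is 50% or more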
# HIF-2a inh = blocks HIF-2a reporter activity; AID 624352; inhibition, % at 18.8 µM; 786-0 RCC cells HIF-2a reporter, luciferase luminescence, overnight; hit rate 0.72% among 360,000;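 active = inhibition of the luminescence signal of 40% or more relative to plate controls, in a single-dose primary screen at 18.75 µM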
# Peg3 prom inh = inhibitors of Peg3 promoter; hit rate 1.7% among 360,000; inhibition, % at 20 µM; HeLa PEG-Prom luciferase reporter, luminescence, overnight;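 active = inhibition of at least 50% at 20 µM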
# TWEAK-Fn14 inh = TWEAK-Fn14 signaling inhibition; TWEAK-stimulated Fn14 reporter cells, luciferase luminescence, 8 h; inhibition, % at 10 µM; hit rate 2% among 360,000; AID 1159606; in the data active = inhibition above about 50%
# Hits are given with their value; i = inactive; nt = no result given.
SMILES,KKLEB tox,CF NFkB inh,TROY signal inh,HIF-2a inh,Peg3 prom inh,TWEAK-Fn14 inh
CN1CCc2c(sc3nc(SCC(N)=O)n(-c4ccccc4)c(=O)c23)C1,i,i,nt,i,i,56.8
CCC1CCC/C1=N\NC(=O)c1ccoc1C (configuration not stated),i,i,i,i,i,i
NC(=S)N/N=C\c1c(OCc2ccccc2Cl)ccc2ccccc12,i,i,i,i,i,57
O=C(Nc1nc(-c2ccccn2)cs1)C1CC(=O)N(c2ccc3c(c2)OCCO3)C1 (configuration not stated),i,i,i,i,i,70
Cc1cccc(N/C=C/C(=O)c2cccs2)c1C,i,i,i,i,i,58
CCc1ccc(NC(=O)CCn2nc(C)c(S(=O)(=O)N3CCCCC3)c2C)cc1,i,i,i,i,i,i
CCCNC(=O)C1(C)CCCN(C(=O)/C=C/c2ccccc2)C1 (configuration not stated),i,i,i,i,i,i
Fc1ccccc1N=C1NN=C(c2ccccc2)CS1,i,i,i,i,i,67
Cc1ccc(-c2cc3nc4c(c(=O)n3[nH]2)CCCC4)cc1,i,i,i,i,i,62.1
Cc1c(O)nc(SC2CC(=O)N(c3cc(Cl)cc(Cl)c3)C2=O)[nH]c1=O (configuration not stated),i,i,i,i,i,i
CCCC(=O)Nc1ccc(S(=O)(=O)Nc2cc(C)nc(C)n2)cc1,i,i,i,i,i,i
CCC[C@H]1CC(=O)C=C(c2ccc(OC)cc2)ON1C(=O)OC(C)(C)C,i,i,i,i,i,i
COc1ccc(OCCC(=O)OCC(=O)Nc2cccc(Br)c2)cc1,i,i,i,i,i,101
Cc1ccsc1CN(C)C(=O)C(NC(=O)c1cccc(S(=O)(=O)N2CCOCC2)c1)C(C)C (configuration not stated),i,i,i,i,i,i
c1ccc(CCNc2ccnc3cc4ccccc4cc23)cc1,i,i,i,i,106,i
CCOC(=O)C1(CCOc2ccccc2)CCN(Cc2cccc(OCCO)c2)CC1,i,i,51,i,i,i
CN(Cc1c(C(=O)N/N=C/c2ccccc2O)nnn1-c1nonc1N)C1CCCCC1,i,i,i,i,58.9,i
CC(C)Cn1c([N+](=O)[O-])nc2c1c(=O)[nH]c(=O)n2C,i,i,i,i,i,i
COc1ccccc1NC(=O)c1c(C)cc(=O)oc1C,i,i,i,i,i,60
CCCOc1ccc(C(=O)Nc2ccc(Cl)cn2)cc1,i,i,i,i,i,57
Cc1ccc(S(=O)(=O)N2CCc3c2cc([N+](=O)[O-])cc3[N+](=O)[O-])cc1,i,i,i,i,i,i
CN(Cc1c(C(=O)N/N=C/c2cccc(O)c2)nnn1-c1nonc1N)C1CCCCC1,i,i,i,i,i,i
CC(C(Sc1ccccc1N)c1ccccc1)[N+](=O)[O-] (configuration not stated),i,i,55.0,i,i,i
Cc1nnc(SCc2cnc(-c3ccc(C(C)C)cc3)s2)n1C,-65,i,i,i,i,i
Cc1ccc(C(=O)CC(=O)c2ccccc2C)c(O)c1,i,i,i,i,i,i
SMILES,KKLEB tox,CF NFkB inh,TROY signal inh,HIF-2a inh,Peg3 prom inh,TWEAK-Fn14 inh
CC1(C)CC(=O)C=C(c2cccc(O)c2)C1,i,i,i,i,i,i
Cc1cc(C)c(C(=O)COC(=O)C2CCN(c3ccc(C(F)(F)F)cn3)CC2)c(C)c1,i,i,i,i,i,i
CCOC(=O)C1=C(Cc2ccc(Cl)cc2)C(=O)c2ccccc2C1=O,i,i,i,i,50,i
COc1ccc(-n2ncc3c(SCC(=O)N4CCN(c5ccccc5OC)CC4)ncnc32)cc1,i,i,i,i,i,55
CCN(CC)S(=O)(=O)c1ccc(-c2nnc(SCC(=O)N3CCc4ccccc43)o2)cc1,i,i,i,i,52,i
COc1cc(-c2noc(C)c2-c2ccc3[nH]ccc3c2)cc(OC)c1OC,i,i,i,i,i,56
Cc1ccccc1NC(=S)c1ccc2ccccc2n1,i,i,i,i,i,i
O=S(=O)(Cc1ccccc1)CS(=O)(=O)Cc1ccccc1,i,i,i,i,i,i
COc1ccc(/C(N)=N/OC(=O)c2ccco2)cc1,i,i,55.8,i,i,64.1
COc1ccc(NS(=O)(=O)c2cccc(NC(=O)c3ccc(Cl)nc3)c2)cc1,i,i,i,i,i,70
CN(C)CCCNc1nc2sc3c(c2c(=O)n1CCc1ccccc1)CCCCC3,i,i,i,i,113.2,i
CCOc1ccccc1/C=C/c1onc(C)c1S(=O)(=O)N1CCC(C(=O)N(CC)CC)CC1,i,i,i,i,i,i
O=C(CCN1C(=O)C2CCCCC2C1=O)Nc1nc2ccc(F)cc2s1 (configuration not stated),i,i,73,i,i,72
CCN(CC)S(=O)(=O)c1cccc(C(=O)/C=C2/N(C)c3ccccc3C2(C)C)c1,i,i,i,i,i,61.0
COc1ccc(CCN2C(=O)c3ccccc3C2c2nnnn2-c2c(C)cccc2C)cc1OC (configuration not stated),nt,nt,i,i,nt,i
CS(=O)(=O)N(CCc1ccccc1)CC(=O)N1CCN(c2ccccc2F)CC1,i,i,i,i,i,84
COc1cc([N+](=O)[O-])ccc1NC(=O)CC1SC(=Nc2ccc(F)cc2)N(CCC2=CCCCC2)C1=O (configuration not stated),i,i,i,i,i,60
Cc1ccc(N(CC(=O)NCC2CCCO2)C(=O)CCC(=O)Nc2cc(C)on2)cc1 (configuration not stated),i,i,i,i,i,i
CC1=NOC(=O)/C1=C\c1ccc(-c2ccc(Br)cc2)o1,i,i,73,i,89,64
COc1ccc(Sc2ccc(-c3nc4cnccn4c3NC3CCCCC3)cc2OC)cc1,i,i,i,i,63.5,62.0
Nc1[nH]c(C(=O)c2ccccc2)c(-c2ccccc2C(F)(F)F)c1C(=O)c1cccs1,nt,nt,i,i,nt,i
Cc1ccc(S(=O)(=O)Nc2ccc(Cl)cc2)cc1NC(=O)Cn1cnc2c1c(=O)n(C)c(=O)n2C,i,i,i,i,i,89
CCN(CC)S(=O)(=O)c1cccc(NC(=O)C(=O)c2c(-c3ccccc3)cc3ccccn23)c1,i,i,i,i,i,i
COCC#Cc1ccc2c(c1)O[C@@H](CN(C)C(=O)Nc1ccc(OC)cc1)[C@H](C)CN([C@H](C)CO)S2(=O)=O,i,i,i,i,i,i
Cc1ccc(N/C(N)=N/c2nc3c(c(=O)[nH]2)CCCC3)c(C)c1,i,i,i,i,i,i

# From PubChem
